Experiment: small-molecule microarray binders of probe aCHRDL2, primary screen, biochemical, biotinylated probe, 635/667 nm fluorescence (AID 1100)
Settings: higher = more signal
`N#Cc1ccc(NN2C(C(O)c3cc(C(F)(F)F)cc(C(F)(F)F)c3)C=CC3C(=O)N(c4ccccc4)C(=O)C32)cc1` (configuration not stated) showed a composite z-score of 1.04.
For `[N-]=[N+]=NCc1ccccc1[C@@H]1OC(c2ccc(OCCCO)cc2)=N[C@]1(Cc1ccccc1)C(=O)N1CCOCC1`, the composite z-score was 0.798.
Compound `CC(CCN1CCCCc2nc(C)c(C)cc21)=NOC(C)CN1CCCCc2nc(C)c(C)cc21` (configuration not stated) has a composite z-score of -0.595.
In the case of `O=C(NN=C1C[C@@H](O)[C@@H](O)[C@@H]2[C@@H]3C(=O)N(c4cccc(Oc5ccccc5)c4)C(=O)[C@@H]3CC[C@H]12)OCc1ccccc1`, the composite z-score is reported as 0.408.
Work on `CCOC(=O)CCN1C(=O)[C@H]2[C@H]3[C@H](O)[C@H](O)CC(=O)[C@H]3CC[C@H]2C1=O` yielded a composite z-score of -0.723.
Work on `O=C1O[C@@H](c2ccccc2)[C@@H](c2ccccc2)N2[C@@H](c3ccc(OCCO)cc3)[C@]3(C(=O)Nc4ccc(C#CCCO)cc43)[C@@H](C(=O)N3CCCCCCC3)[C@H]12` yielded a composite z-score of 1.13.
`c1ccc(C2NCCc3c2[nH]c2ccccc32)cc1` (configuration not stated) gave a composite z-score of 0.412.

Reference: PubChem BioAssay
